Results: PubChem BioAssay AID1452 (National Center for Advancing Translational Sciences (NCATS), 2008)
Hit rate of the full screen: of about 150,000 compounds, about 190 (0.13%) were called active. Inconclusive results (about 2%) are left out. The sample holds actives, similar compounds and a random draw of the others, so the mix is not that of the screen. The call rests on the fitted dose curve; in most records, active means well fitted inhibition curve with a large enough effect; inconclusive means small, poorly fitted or top-dose-only effect; inactive means flat fitted curve, though single readings scatter.

Each molecule was assayed against Polyunsaturated fatty acid lipoxygenase ALOX12 (Homo sapiens) (UniProt P18054) (assay: qHTS Assay for Inhibitors of 12-hLO (12-human lipoxygenase)). Details: purified 12-hLO, xylenol orange hydroperoxide absorbance; series mostly up to 57.1 µM; activity change, negative = inhibition: at the top concentration.
Chain of Polyunsaturated fatty acid lipoxygenase ALOX12 (Homo sapiens) (P18054 whole entry, looked up): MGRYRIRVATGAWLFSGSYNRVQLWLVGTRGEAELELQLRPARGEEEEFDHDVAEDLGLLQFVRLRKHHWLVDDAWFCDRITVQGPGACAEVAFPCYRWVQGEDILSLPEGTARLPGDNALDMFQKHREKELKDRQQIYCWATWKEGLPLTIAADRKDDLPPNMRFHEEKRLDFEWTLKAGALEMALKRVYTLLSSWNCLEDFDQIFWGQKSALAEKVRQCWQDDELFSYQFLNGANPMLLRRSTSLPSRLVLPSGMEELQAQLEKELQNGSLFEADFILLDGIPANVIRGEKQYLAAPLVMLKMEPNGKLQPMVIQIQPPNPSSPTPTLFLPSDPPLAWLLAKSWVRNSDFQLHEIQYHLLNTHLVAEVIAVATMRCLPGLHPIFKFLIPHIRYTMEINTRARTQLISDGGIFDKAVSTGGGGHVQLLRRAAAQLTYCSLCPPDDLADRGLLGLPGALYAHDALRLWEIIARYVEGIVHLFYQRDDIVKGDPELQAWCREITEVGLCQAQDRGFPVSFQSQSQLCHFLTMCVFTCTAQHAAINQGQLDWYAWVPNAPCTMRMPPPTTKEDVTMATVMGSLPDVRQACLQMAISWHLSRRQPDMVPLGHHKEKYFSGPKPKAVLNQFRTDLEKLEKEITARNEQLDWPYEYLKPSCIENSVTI
Source text: Assay Provider: Holman, T.R., University of California, Santa Cruz Screening Center PI: Austin, C.P. Screening Center: NIH Chemical Genomics Center [NCGC] Human lipoxygenase 12hLO is a member of the closely related lipoxygenase family of enzymes which catalyze the site-specific oxidation of arachidonic acid to various hormone precursor molecules and as such is a candidate for drug development in a variety of disease areas, such as cancer and inflammation. Inhibition of 12hLO activity was screened by utilizing arachidonic acid as a substrate. The extent of hydroperoxide product formation was measured by a secondary chromogenic reaction in which xylenol orange (XO, Sigma-Aldrich, cat. number 39,818-7) reacts with the ferric ions produced from the reaction between the hydroperoxide and ferrous ions. The Fe(III)-XO complex is characterized with red-shifted absorbance at 560 nm. A purified preparation of human 12hLO was supplied by Professor Ted Holman, University of California, Santa Cruz.
Assay Protocol: Buffer: 25 mM Hepes pH 7.0, 0.01% Triton X-100. Reagents/Controls: Buffer in columns 3 and 4 as negative control (no enzyme). Substrate solution: 40 uM arachidonic acid (Sigma-Aldrich, St. Louis, MO) final concentration dispensed throughout the plate. Enzyme: 150 nM 12hLO final concentration in columns 1, 2, 5-48. Column 1 is neutral (100% activity). Column 2 contained pin-transferred titration of NDGA (nordihidroguaiaretic acid, Sigma-Aldrich, N 5023, top concentration 20 mM in DMSO, then 1:3 dilution in duplicate). (Dilution factor: 23 nL into 4 uL.) Chromogenic detection reagent (divalent iron/xylenol orange, Fe-XO): 200 uM xylenol orange plus 300 uM ferrous ammonium sulfate prepared freshly in 50 mM sulfuric acid. Assay Steps: Three uL of enzyme were dispensed to 1536-well Greiner black clear bottom plates. Compounds and controls (23 nL) were transferred via Kalypsys PinTool. The plates were incubated for 15 min at room temperature, and then 1 uL of substrate solution was added to start the reaction. After room temperature incubation for 30 minutes, 4 uL of Fe-XO solution was added to each well and the plates were incubated for 30 min. The absorbance at 405 and 573 nm were measured using ViewLux (Perkin-Elmer) High-throughput CCD imager and absorbance protocol settings. The 573-to-405 absorbance ratio was used to compute reaction progress.
Further: nearly all actives have a fitted effect of over 55% in size.
On the % scale 0 is the no-effect control and ±100 the full control effect; potency means the concentration at half of the fitted maximal effect.

Activity change, negative = inhibition, inactive:
C/C(CC(=O)NC(C)(C)C)=N\NC(=O)c1ccco1 -1.45%
COC(=O)C1=C(C(=O)OC)[C@@H]2N(C)c3ccccc3[C@@]23C[C@@H](C(=O)OC)N(S(=O)(=O)c2ccc(Br)cc2)C3=N1 2.4% [at 11.4 µM]
Cc1ccc(NC(=O)Cn2nc(C)c3ccccc3c2=O)c(C)c1 2.12%
C=C1C2C[C@H](O)C(C)(C)[C@@]2(O)[C@H](O)C[C@]23C[C@@](C)(O)[C@H](CC[C@H]12)[C@H]3O (stereo not given in full) -0.156%
COc1ccc(-c2nc3c(c4c2C[C@H](c2ccccc2)OC4)CN(C(=O)C2CC2)CC3)c(C)c1 -3.7% [at 11.4 µM]
CC(C)CN(C(=O)CN1CCN(S(=O)(=O)c2ccccc2)CC1)c1c(N)n(CC(C)C)c(=O)[nH]c1=O
CC1(OC(=O)c2ccc(Cl)nc2)C(=O)Cc2cc(-c3ccsc3)ncc2C1=O (stereo not given) -0.498% [at 11.4 µM]
COc1cccc(C(=O)Nc2cc3c(cc2Br)OCCCO3)c1 -0.158%
CCCCC[C@H](O)/C=C/[C@@H]1[C@@H](CC(=O)CCC(=O)O)[C@@H](O)C[C@H]1O 1.55%
CC[C@@]12C=C(/C=C/c3ccccc3)[C@](CC)(C1)[C@H](c1ccccc1)CC2=O 5.59%
O=C(COC(=O)[C@H](Cc1ccccc1)NC(=O)c1cccs1)Nc1cc(F)ccc1F -0.944%
COc1cc(OC)cc(C(=O)Nc2ccc(S(=O)(=O)Nc3cc(C)on3)cc2)c1 -4.65%
Cc1cc(C)cc(OCC(=O)NNC(=O)CCN2C(=O)c3ccccc3C2=O)c1 -4%
CCOC(=O)C1=C(N)N(c2ccc(C)cc2)C2=C(C(=O)CCC2)C1c1cccs1 (stereo not given) 1.9%
COc1ccc(-c2nc3c(c4c2C[C@H](c2ccccc2)OC4)CN(C(=O)c2cccnc2)CC3)c(C)c1 1.97% [at 11.4 µM]
O=C(O)c1ccc(N=NN2CCOCC2)cc1 -1.99%
COC(=O)CC1c2ccccc2C(Cc2ccc(OC)cc2)=C(C)N1C(=O)OC (stereo not given) 2.48% [at 11.4 µM]
COCCN1C(=O)N[C@@H](CCc2ccccc2)[C@H](C(C)=O)[C@H]1C 1.29% [at 11.4 µM]
CC(C)C(C)(C#N)NC(=O)CSc1nc2scc(-c3ccccc3)c2c(=O)[nH]1 (stereo not given) -0.662%
C/C(=C\c1ccccc1)C1NC(=O)c2c(sc3c2CCCC3)N1 (stereo not given) -1.08%
O=C(Cn1cnc2ccccc21)N/N=C/c1ccco1 -2.72%
O=C(NCc1cccs1)c1ccc(Br)o1 8.12%
CCCCCCCC1=Cc2ccc(F)cc2C(C(C(=O)OC)C(=O)OC)N1C(=O)OC (stereo not given) 0.612% [at 11.4 µM]
CC1CCCCN1S(=O)(=O)c1ccc(S(=O)(=O)N(CC(=O)Nc2ccccc2)Cc2cccs2)cc1 (stereo not given) 0.18%
O=C1OCCN1C(=O)[C@H]1[C@H](c2ccccc2)C(c2ccc(F)cc2)=NN1c1ccccc1 -8.19% [at 0.00818 µM]
COc1cc(NS(=O)(=O)c2ccc(N=Cc3c(C)[nH]n(-c4ccccc4)c3=O)cc2)nc(OC)n1 -2.19%
CCOC(=O)c1c(NC(=O)Cn2nc(C(F)(F)F)cc2C)sc2c1CCC2 0.245%
C=CCN1c2ccccc2[C@]23C[C@@H](C(=O)OC)N(S(=O)(=O)c4ccc([N+](=O)[O-])cc4)C2=NC(C(=O)OC)=C(C(=O)OC)[C@H]13 -1.48% [at 11.4 µM]
CC(C)(C)OC(=O)NCCCCC1=CC2=CC(=O)C(C)(OC(=O)c3cccs3)C(=O)C2=CO1 (stereo not given) -3.09%
COc1ccc(-c2nc(-c3ccccc3)oc2Nc2ccc3ccccc3c2)cc1 -1.22%
O=[N+]([O-])c1ccc(NCCCO)c(C(F)(F)F)c1 -1.65%
C=CCN(c1ccc(C(=O)Nc2cc(C)cc(C)c2)cc1)S(C)(=O)=O -4.04%
Cc1ccc(S(=O)(=O)N(Cc2ccc(Cl)cc2)c2ccccc2C(=O)NCc2cccnc2)cc1 1.33%
CCOC(=O)C1=C(C)c2ccccc2OC1(C)C(=O)OCC (stereo not given) -0.153% [at 0.00818 µM]
COc1ccc(-c2nc3c(c4c2C[C@H](c2ccccc2)OC4)CN(S(=O)(=O)c2c(C)noc2C)CC3)c(C)c1 1.37% [at 11.4 µM]
C[C@H]1Cc2c(-c3ccccc3)nc3c(c2CO1)CN(C(=O)C1CC1)CC3 2.53% [at 11.4 µM]
CC(=O)c1c(O)cc2n(c1=O)-c1ccc(Cl)cc1C2(C)C 5.14%
COc1ccc([N+](=O)[O-])cc1NC(=O)C(C)OC(=O)C1c2ccccc2Oc2ccccc21 (stereo not given) -0.718%
c1ccc(C2=Nc3cccc4cccc(c34)N2)cc1 0.53%
O=C(CNCc1ccc(F)cc1)Nc1ccccc1-c1ccccc1 -0.876%
COc1cc(-c2cc(C(=O)OCC(=O)Nc3ccc4c(c3)OCO4)c3ccccc3n2)cc(OC)c1OC 1.97%
COc1ccc(Cl)cc1C(=O)NCC#N 0.698%
CCOC(=O)C1=C(C(=O)OCC)C(C(=O)OCC)N(S(=O)(=O)C(F)(F)F)c2ccccc21 (stereo not given) -4.37% [at 0.00818 µM]
COc1ccc(C2NC(=S)NC3=C2CCc2ccccc23)cc1OC (stereo not given) -17.3%
COc1cc(NC(=O)COC(=O)CSc2ccc3ccccc3c2)c(C)cc1[N+](=O)[O-] 0.682%
C=CC1=C2C=C(C3CC3)N(CC(C)C)C=C2C(=O)C(C)(OC(=O)c2ccco2)C1=O (stereo not given) 0.586% [at 11.4 µM]
O=C1OCCN1C(=O)[C@H]1[C@H](c2ccc(Cl)cc2)C(c2cccc(Cl)c2)=NN1c1ccc(Br)cc1 -6.33% [at 0.00818 µM]
Cc1ccc(NC(=S)NC(=O)/C=C/c2ccc(Cl)cc2)cc1 -2.19%
O=C(CSC1CC(=O)N(CCc2ccccc2)C1=O)Nc1ccc(Cl)cc1 (stereo not given) -7.76%
Cc1ccccc1NC(=S)Nc1cccc([N+](=O)[O-])c1 4.55%
CC(=O)c1ccc2c(ccc3ccccc32)c1 -1.61%
COCCCNC(=S)NC(=O)c1ccccc1 -6.12%

Potency, active:
Cc1ccc(NC(=S)Nc2ncccc2C)c(C)c1 17.8 µM
COc1cc(NC(=S)NCCSc2ccc(C)cc2)cc(OC)c1 20 µM
Cc1ccnc(-n2sc3ccccc3c2=O)n1 12.6 µM
